Measured values: ChEMBL document CHEMBL3988442, “University of Dundee, Small-Polar-MMV Screening Library” (2021)
For some assays here: Entries with a potency or affinity are not part of this list.

Columns and labels:
Design in all cases: scale not given: direction of the effect not stated beside the values
[1] = target: Protein translocase subunit SecA (Escherichia coli (strain K12)) (UniProt P10408); experiment: Assay to Identify E. coli SecA ATPase Inhibitors; type: functional; conditions: 30 µM
Chain of Protein translocase subunit SecA (Escherichia coli (strain K12)) (P10408 whole entry): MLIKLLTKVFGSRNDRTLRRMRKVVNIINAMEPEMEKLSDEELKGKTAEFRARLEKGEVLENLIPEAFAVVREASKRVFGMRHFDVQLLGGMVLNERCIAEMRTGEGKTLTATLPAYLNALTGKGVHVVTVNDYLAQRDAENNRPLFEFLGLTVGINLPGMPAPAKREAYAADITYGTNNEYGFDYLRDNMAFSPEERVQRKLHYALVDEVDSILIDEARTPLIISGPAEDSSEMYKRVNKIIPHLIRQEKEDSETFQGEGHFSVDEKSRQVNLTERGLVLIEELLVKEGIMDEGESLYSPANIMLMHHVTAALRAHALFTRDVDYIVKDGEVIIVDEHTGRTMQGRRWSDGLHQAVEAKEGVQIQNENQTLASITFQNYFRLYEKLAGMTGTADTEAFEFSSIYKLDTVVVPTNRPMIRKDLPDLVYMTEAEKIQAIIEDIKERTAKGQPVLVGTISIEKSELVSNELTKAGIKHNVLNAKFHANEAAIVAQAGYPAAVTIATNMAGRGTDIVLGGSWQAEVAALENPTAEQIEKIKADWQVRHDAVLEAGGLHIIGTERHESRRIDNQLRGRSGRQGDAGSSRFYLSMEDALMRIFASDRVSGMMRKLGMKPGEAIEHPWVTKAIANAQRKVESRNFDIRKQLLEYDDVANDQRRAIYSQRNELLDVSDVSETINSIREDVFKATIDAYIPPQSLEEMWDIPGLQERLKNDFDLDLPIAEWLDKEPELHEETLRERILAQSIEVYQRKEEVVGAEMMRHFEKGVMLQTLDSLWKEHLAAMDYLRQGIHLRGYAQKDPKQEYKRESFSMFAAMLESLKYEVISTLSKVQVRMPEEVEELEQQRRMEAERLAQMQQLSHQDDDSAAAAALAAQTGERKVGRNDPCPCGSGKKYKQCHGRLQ

[2] = target: T1, Ubiquitin-activating enzyme e1, putative (Leishmania donovani (strain BPK282A1)) (UniProt E9BSI1); experiment: Leishmania donovani Ubiquitin Activating Enzyme (LdE1); type: functional; conditions: 30 µM
T1 sequence (whole entry): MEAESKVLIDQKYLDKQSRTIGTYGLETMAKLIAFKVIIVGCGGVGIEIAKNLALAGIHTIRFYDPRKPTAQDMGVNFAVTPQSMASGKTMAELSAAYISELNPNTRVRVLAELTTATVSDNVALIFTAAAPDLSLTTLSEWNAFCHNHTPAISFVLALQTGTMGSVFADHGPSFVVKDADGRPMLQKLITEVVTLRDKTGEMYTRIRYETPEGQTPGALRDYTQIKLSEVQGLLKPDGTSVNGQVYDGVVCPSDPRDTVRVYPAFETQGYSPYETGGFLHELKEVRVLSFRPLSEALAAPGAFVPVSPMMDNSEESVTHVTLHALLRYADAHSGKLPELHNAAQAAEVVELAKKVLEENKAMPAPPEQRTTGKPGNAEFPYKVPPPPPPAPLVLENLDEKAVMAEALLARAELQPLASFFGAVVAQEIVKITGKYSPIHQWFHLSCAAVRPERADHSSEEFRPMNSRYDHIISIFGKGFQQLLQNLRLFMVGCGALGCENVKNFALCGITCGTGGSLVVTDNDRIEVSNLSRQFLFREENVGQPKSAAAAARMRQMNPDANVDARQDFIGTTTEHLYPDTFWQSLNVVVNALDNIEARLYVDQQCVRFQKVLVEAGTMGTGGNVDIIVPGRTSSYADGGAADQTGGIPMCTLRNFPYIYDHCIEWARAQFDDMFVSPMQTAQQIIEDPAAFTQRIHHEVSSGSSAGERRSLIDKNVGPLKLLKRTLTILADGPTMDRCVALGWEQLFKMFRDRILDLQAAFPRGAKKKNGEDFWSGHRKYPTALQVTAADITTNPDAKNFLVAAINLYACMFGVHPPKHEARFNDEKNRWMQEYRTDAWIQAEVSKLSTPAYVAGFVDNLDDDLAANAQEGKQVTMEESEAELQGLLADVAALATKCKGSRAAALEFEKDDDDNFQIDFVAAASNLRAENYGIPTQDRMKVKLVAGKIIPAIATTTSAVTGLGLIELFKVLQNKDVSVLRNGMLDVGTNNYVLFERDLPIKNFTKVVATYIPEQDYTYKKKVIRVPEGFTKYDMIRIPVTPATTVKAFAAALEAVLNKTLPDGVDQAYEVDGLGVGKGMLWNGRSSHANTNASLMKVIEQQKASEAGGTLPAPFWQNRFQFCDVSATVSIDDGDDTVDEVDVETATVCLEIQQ

[3] = target: AMP-activated protein kinase, AMPK (Homo sapiens) (UniProt P54646+O43741+P54619+Q9UGJ0+Q9Y478+Q13131+Q9UGI9); experiment: AMP-dependent Kinase enzyme assay. An in vitro enzyme assay that detects ADP turnover that is directly proportional to AMPK activity. This uses naive AMPK that is activated during the assay with MK-8722; type: functional; conditions: 30 µM
[4] = target: Sialic acid-binding Ig-like lectin 9 (Homo sapiens) (UniProt Q9Y336); experiment: Hs-Siglec9 ALPHAscreen SOP 20170721; conditions: 10 µM
Chain of Sialic acid-binding Ig-like lectin 9 (Homo sapiens) (Q9Y336 whole entry): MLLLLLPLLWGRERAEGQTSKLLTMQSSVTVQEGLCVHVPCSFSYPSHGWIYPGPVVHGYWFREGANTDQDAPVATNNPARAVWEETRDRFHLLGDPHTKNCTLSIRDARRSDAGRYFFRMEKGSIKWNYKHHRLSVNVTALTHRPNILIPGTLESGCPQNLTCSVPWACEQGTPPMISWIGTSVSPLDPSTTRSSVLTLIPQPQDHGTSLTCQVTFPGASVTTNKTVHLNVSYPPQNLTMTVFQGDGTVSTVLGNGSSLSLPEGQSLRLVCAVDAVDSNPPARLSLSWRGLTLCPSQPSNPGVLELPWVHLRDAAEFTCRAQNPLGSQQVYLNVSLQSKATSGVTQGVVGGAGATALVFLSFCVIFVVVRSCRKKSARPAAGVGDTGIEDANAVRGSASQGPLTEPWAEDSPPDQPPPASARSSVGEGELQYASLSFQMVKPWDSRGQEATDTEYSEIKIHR

[5] = test system: Trypanosoma cruzi; experiment: Trypanosoma cruzi phosphomannomutase and mannose-1-phosphate guanylyltransferase assay; type: functional; conditions: 10 µM
[6] = target: T2, Arginase-2, mitochondrial (Homo sapiens) (UniProt P78540); experiment: in vitro enzyme assay to detect the production of urea directly proportional to the activity of Arginase II; type: functional; conditions: 33.3 µM; also: in the data most compounds retested in dose-response had high values
T2 sequence (whole entry): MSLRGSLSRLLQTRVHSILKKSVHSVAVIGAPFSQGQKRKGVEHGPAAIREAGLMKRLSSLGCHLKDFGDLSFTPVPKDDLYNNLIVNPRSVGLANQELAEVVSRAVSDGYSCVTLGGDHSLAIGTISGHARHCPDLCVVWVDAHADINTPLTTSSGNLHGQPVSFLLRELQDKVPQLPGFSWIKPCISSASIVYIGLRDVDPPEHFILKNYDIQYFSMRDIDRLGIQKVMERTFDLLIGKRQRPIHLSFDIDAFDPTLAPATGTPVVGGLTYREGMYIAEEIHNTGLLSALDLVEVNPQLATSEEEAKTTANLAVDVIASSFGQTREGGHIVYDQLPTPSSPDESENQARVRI

[7] = target: T3, Proteasome subunit beta (Trypanosoma cruzi) (UniProt O96673); experiment: Trypanosoma cruzi proteasome chymotrypsin-like activity (TcProtChymo) assay.; also: in the data most compounds retested in dose-response had high values; type: functional; conditions: 9.37 µM
T3 sequence (whole entry): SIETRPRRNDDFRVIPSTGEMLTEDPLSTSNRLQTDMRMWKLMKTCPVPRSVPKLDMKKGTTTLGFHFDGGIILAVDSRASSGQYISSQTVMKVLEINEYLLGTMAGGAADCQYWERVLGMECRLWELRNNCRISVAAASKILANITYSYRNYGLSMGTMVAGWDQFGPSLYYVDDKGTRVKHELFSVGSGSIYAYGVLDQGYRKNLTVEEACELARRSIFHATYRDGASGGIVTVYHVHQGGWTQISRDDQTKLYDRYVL

[8] = species: Homo sapiens; experiment: To identify inhibition of the IFN signalling (Jak-Stat) pathway via expression of an eGFP reporter gene under the control of an IFN-stimulated response element (ISRE) containing MxA promoter.; type: functional; conditions: 30 µM
[9] = target: T4, Tyrosyl-tRNA synthetase, putative (Trypanosoma cruzi (strain CL Brener)) (UniProt Q4DSP6); experiment: Trypanosoma cruzi tyrosyl tRNA synthetase (TcYRS) _High Tyrosine SOP; type: functional; conditions: 30 µM; also: in the data most compounds retested in dose-response had high values
T4 sequence (whole entry): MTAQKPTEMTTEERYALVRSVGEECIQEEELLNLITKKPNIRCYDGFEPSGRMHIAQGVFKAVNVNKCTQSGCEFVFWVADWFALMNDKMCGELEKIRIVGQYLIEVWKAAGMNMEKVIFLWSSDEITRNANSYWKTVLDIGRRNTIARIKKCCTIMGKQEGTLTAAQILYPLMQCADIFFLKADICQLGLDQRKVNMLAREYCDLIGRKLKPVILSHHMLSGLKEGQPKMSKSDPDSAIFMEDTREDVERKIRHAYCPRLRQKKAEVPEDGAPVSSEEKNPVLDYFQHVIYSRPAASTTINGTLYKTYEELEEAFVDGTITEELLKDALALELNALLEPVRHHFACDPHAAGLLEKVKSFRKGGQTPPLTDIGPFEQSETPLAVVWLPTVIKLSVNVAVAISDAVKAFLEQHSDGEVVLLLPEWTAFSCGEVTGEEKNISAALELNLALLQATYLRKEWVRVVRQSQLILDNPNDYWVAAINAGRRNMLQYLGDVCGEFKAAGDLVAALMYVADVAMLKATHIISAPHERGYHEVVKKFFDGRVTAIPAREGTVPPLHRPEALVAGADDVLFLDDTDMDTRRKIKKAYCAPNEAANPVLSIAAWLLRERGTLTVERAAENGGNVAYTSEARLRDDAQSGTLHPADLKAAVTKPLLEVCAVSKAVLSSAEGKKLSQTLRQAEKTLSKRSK

[10] = target: T4, Tyrosyl-tRNA synthetase, putative (Trypanosoma cruzi (strain CL Brener)); experiment: Trypanosoma cruzi tyrosyl tRNA synthetase (TcYRS) SOP; type: functional; conditions: 30 µM
[11] = target: Chromo domain-containing protein 1 (Saccharomyces cerevisiae (strain ATCC 204508 / S288c) (Baker's yeast)) (UniProt P32657); experiment: ScCHD-1 Enzyme Inhibition Assay; type: functional; conditions: 30 µM; also: in the data most compounds retested in dose-response had high values
Chain of Chromo domain-containing protein 1 (Saccharomyces cerevisiae (strain ATCC 204508 / S288c) (Baker's yeast)) (P32657 whole entry, the tested form may be a part): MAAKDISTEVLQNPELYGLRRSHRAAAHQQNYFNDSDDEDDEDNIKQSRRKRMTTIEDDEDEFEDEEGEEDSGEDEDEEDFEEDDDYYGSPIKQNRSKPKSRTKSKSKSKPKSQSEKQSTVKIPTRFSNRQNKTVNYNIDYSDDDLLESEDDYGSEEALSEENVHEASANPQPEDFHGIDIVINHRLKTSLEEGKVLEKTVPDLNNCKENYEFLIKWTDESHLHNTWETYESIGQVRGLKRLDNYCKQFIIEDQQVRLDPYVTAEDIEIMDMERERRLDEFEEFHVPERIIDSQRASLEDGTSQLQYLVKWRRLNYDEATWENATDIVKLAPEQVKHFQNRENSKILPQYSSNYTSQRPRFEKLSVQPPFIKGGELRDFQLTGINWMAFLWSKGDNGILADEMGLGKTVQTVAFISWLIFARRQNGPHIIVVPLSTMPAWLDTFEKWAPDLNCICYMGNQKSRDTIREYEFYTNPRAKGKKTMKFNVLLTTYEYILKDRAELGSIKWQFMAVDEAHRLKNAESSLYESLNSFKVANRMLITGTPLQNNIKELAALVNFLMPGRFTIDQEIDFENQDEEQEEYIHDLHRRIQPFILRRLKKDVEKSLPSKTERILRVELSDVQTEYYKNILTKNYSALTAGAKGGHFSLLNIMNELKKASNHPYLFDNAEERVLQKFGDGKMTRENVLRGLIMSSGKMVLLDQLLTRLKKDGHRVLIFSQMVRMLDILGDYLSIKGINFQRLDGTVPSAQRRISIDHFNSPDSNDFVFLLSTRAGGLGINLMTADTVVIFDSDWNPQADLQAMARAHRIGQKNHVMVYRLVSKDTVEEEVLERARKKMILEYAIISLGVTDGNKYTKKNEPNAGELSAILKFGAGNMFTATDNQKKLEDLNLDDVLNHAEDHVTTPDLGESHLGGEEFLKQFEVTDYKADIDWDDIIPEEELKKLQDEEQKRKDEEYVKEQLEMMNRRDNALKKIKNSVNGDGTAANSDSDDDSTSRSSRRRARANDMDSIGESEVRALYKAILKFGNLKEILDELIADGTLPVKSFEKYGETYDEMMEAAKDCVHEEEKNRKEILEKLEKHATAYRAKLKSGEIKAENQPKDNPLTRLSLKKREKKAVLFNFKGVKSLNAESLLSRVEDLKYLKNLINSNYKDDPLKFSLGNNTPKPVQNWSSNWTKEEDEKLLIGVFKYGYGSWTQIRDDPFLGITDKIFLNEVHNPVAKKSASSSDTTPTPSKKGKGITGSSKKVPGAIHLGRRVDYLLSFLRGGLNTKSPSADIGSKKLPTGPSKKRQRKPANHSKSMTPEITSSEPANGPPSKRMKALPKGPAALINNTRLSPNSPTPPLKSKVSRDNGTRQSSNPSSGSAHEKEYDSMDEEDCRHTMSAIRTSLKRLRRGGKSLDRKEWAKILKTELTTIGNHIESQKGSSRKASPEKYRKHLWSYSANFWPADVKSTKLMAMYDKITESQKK

| Compound | Percent Effect [1] | Percent Effect [2] | Percent Effect [3] | Percent Effect [4] | Percent Effect [5] | Percent Effect [6] | Percent Effect [7] | Percent Effect [8] | Percent Effect [9] | Percent Effect [10] | Percent Effect [11] |
| --- | --- | --- | --- | --- | --- | --- | --- | --- | --- | --- | --- |
| CCc1nc(C2CCCN(C(=O)c3ccc(OC(C)C)nc3)C2)no1 (stereo not given) | -8.81% | 5.2% | -0.62% | -8.98% | -3.43% | 3.16% | 1.05% | 15.9% | -0.952% | 0% | -17.8% |
| CC(C)c1cc(NC(=O)CN2CCc3c(nc(C(C)C)n3C)C2)on1 | -0.514% | 0% | -3.17% | 8.75% | 2.62% | -4.98% | 17.9% | 12% | 5.83% | 9.76% | -7.27% |
| CNC(=O)c1cccc(C2CNCCN2C(C)=O)c1 (stereo not given) | 0.479% | 14.9% | 9.34% | -6.16% | -4.15% | -0.232% | 10.6% | 19.3% | 2.15% | 3.9% | -8.27% |
| Cn1nnc2c1CCN(Cc1ccccc1)C2COCC1CC1 (stereo not given) | -1.15% | 2.67% | -10.3% | -0.164% | 3.15% | 2.1% | 5.9% | 8.15% | 14.9% | 24.4% | -11.1% |
| Cc1ncc2c(n1)CN(Cc1nnc(-c3occc3C)o1)CC2 | -2.4% | 18.9% | -24.9% | 14.5% | 6.04% | 2.03% | 6.82% | -0.684% | 22.8% | 30.5% | -8.36% |
| COc1cccc2c1ccn2CC(=O)N[C@@H](CCSC)C(=O)O | 1.36% | -1.33% | -55.8% | 3.95% | -0.197% | -7.57% | 11.5% | -11.4% | 4.23% | -30.8% | -0.515% |
| Cn1nnc2cc(C(=O)N3CCCC3Cc3ccccc3)ccc21 (stereo not given) | -4.28% | 2.74% | 2.56% | 2.89% | 4.11% | -3.18% | 5.68% | 7.53% | 0% | 5% | -4.61% |
| Cc1cccc(NC2CCN(C(=O)Nc3cc(F)cc(F)c3)CC2)n1 | -9.91% | 7.59% | -1.53% | 14.7% | 12.4% | -4.18% | 4.34% | 27.7% | -0.493% | 13.9% | -7.84% |
| Cc1cc(C)n(CC2CCCN2CC(=O)N(C)Cc2cnn(C)c2)n1 (stereo not given) | -5.54% | 8.11% | -10.7% | 3.9% | 1.04% | -4.01% | 13% | 9.55% | 6.4% | 13.6% | -11.6% |
| COCCN1C[C@@H](C)[C@@]2(COCCN(C(=O)c3cnc(C)cn3)C2)C1 | 0.144% | 10.7% | 6.23% | 3.86% | -3.28% | -21.3% | 12.7% | -11.1% | -5.21% | 12.5% | -6.61% |
